Most compounds without a hit are left out; they make up all but 2.8% or so of the library.
D3 ag: activates the human D3 dopamine receptor; D3R DiscoveRx beta-arrestin cells, luminescence, 90 min; max activation, %; hit rate 0.58% among 410,000; in the data active means max activation above about 30%; further: 0% is about no effect
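Cells at 1500/well, incubated overnight, then treated with pinned compounds (dopamine as control) for 90 min at 37 degrees C. DiscoveRx reagent added for 30 - 60 minutes at room temperature; luminescence read.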
RGS4 inhibitor: blocks human RGS4-accelerated GTP hydrolysis. P49798. Transcreener GDP fluorescence polarization, RGS4-accelerated GTP hydrolysis. Potency, µM (series often up to 114 µM), for the others: at the highest dose activity change, negative = inhibition, usual class: inhibitors. hit rate 0.039% among 390,000. AID 504845; active means well fitted inhibition curve with a large enough effect; inconclusive means small, poorly fitted or top-dose-only effect; inactive means no such curve, though single readings can be large or run the other way; further: potency means the concentration at half of the fitted maximal effect; on the % scale 0 is the no-effect control and ±100 the full control effect; nearly all actives have a fitted effect of over 75% in size
Target sequence (P49798 whole entry, looked up): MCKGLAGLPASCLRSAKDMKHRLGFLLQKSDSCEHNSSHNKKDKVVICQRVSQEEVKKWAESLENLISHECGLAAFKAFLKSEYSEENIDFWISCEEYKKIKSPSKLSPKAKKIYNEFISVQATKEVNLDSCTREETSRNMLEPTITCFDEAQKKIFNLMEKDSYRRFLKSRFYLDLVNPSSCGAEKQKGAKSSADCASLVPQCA
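MLSMR compounds (23 nl, pin-transferred) preincubated 10 min at room temperature with a 500nM (2x) first reagent, then RGS4 at 900nM (2x) plus Transcreener GDP mix added; fluorescence polarization (620/688 nm) read before and after 90 min at 30 °C.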
DRD3 antagonist: antagonists of human D3 dopamine receptor; P35462; D3R cells, DiscoveRx beta-arrestin luminescence, antagonist mode; active compounds read low; max response, negative = inhibition, %; hit rate 2.5% among 360,000; AID 652054; in the data active means max response below about -50%; inconclusive means no clear call, values can overlap the other calls; further: on the % scale 0 is the no-effect control and ±100 the full control effect
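Cells expressing the human receptor were seeded at 1500 cells/well, incubated overnight at 37 degrees C in 5% CO2, then exposed to library compounds with dopamine controls for 90 minutes at 37 degrees C before luminescent detection.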
LDHA block: inhibitors of human lactate dehydrogenase A | P00338 | purified LDHA, NADH/diaphorase-resazurin fluorescence; active compounds read low | activity change, % (values are at about 110 or 230 µM) | hit rate 0.15% among 480,000 | AID 1347041; in the data active means activity change below about -30%; inconclusive means mostly about -25% to -30%;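 further: plate controls were DMSO wells for no effect and wells without enzyme for full effect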
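Resorufin fluorescence (ex540/em590), read at 0 and 20 min after diaphorase/resazurin addition, reports the NADH left after a 5 min room-temperature reaction of 2 nM human LDH5 with 0.06 mM NADH and 0.2 mM pyruvate.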
pAkt inh: Akt phosphorylation inhibition | Neuro2A IGF-stimulated pAkt S473 HTRF, 20 min; active compounds read low | activity change, % for hits at 50 µM | hit rate 0.32% among 360,000 | AID 651550; in the data active means activity change below about -80%; inconclusive means mostly about -51% to -80%; further: on the % scale 0 is the no-effect control and ±100 the full control effect
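Single-point screen (50 µM final compound) in Neuro2A cells stimulated 20 min with 6 nM IGF at 37 deg C. After lysis, Ser473-phosphorylated Akt read by HTRF (ex 330 nm, em 615/665 nm) as the 665/615 ratio.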
PI4K2A block: PI4K2A (human) kinase inhibition; activity change, negative = inhibition, % at 76.9 µM; hit rate 0.13% among 420,000; purified PI4K2A, ADP-Glo luminescence, 1 h; active compounds read low; in the data active means activity change below about -50%; inconclusive means mostly about -30% to -49%;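 further: -100% = wells without enzyme as full effect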
Target sequence (Q9BTU6 whole entry, looked up): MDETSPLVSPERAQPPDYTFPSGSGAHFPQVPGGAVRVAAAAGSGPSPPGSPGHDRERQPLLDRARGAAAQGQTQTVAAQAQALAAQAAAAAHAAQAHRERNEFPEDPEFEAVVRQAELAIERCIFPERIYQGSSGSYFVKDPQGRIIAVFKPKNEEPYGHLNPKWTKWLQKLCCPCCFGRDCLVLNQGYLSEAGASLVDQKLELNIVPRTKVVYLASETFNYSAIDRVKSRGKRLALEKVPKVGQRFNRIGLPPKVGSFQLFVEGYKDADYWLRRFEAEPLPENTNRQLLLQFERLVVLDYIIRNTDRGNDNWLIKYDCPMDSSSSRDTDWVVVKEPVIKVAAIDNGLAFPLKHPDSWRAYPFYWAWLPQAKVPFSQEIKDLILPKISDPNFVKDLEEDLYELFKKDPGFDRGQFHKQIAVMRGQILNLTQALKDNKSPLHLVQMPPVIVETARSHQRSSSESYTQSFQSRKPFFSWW
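ADP-Glo luminescence measured ADP generated by PI4K2A enzyme (4 ug/mL before mixing) with 1.2 mM PI substrate (pre-mix) and 300 microM ATP (pre-mix). Tris pH7.5 buffer with MgCl2, Triton X-100; 1 h reaction at ambient temperature.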
* = called active by the depositor; i = inactive; ? = inconclusive; · = not tested or not shown; [ ] = remark or other dose.

SMILES | D3 ag | RGS4 inhibitor | DRD3 antagonist | LDHA block | pAkt inh | PI4K2A block
CC1SCCN1S(=O)(=O)c1ccc2ccccc2c1 (configuration not stated) | 0 | -27% | -59* | 4 | i | 1
OC(c1ccccc1)(c1ccccc1)C1CCN(CCCOc2ccccc2Cl)CC1 | -15 | · | -80* | 3 | i | 0
CCOC(=O)c1cc(C)[nH]c(=O)c1C#N | 1 | -8% | 19 | -1 | i | -3
COc1ccc(CNC(=O)C(C)OC(=O)C23CC4CC(CC(C4)C2)C3)cc1 (configuration not stated) | · | · | · | 10 | · | ·
CC(CN1CCCCC1)OC(=O)c1ccc(Cl)cc1 (configuration not stated) | -18 | -13% | -56* | 2 | i | -13
COc1ccc(C(=O)C2CCN(C(=O)c3ccc(F)cc3)CC2)cc1 | 2 | 0% | 11 | -1 | i | 4
O=C1/C(=C\c2ccc(O)c(O)c2)SC(=S)N1Cc1ccccc1 | -3 | -44% | ? | 13 | i | -10
Cn1cc(C(F)(F)F)nc1-c1ccc(OCC(O)CNCCOc2ccc(O)c(C(N)=O)c2)cc1 (configuration not stated) | 101* | 0%[56.9 µM] | -4 | 3 | i | 1
O=C(NC1CCCCC1)C(CCc1ccccc1)N1CCOCC1 (configuration not stated) | 1 | · | 1 | -2 | i | -5
CCCCCCCCCCCC(=O)N/N=C/C1CCCCC1 | · | · | · | -2 | · | ·
COc1ccc(OC)c(NC(=O)CSc2nnc(C3CCCCC3)n2-c2ccccc2)c1 | -13 | 15%[11.4 µM] | -8 | -1 | -111%* | -11
O=C1c2c(O)cccc2[C@H]([C@@H]2O[C@H](CO)[C@@H](O)[C@H](O)[C@H]2O)c2cc(CO)cc(O)c21 | -21 | · | · | · | · | ·
O=C(NCCN1CCN(c2ccccc2)CC1)C1CCN(S(=O)(=O)c2cccc3nonc23)CC1 | 41* | 17% | -7 | -5 | i | 2
COc1cc(-c2cc(C(=O)N(C)Cc3ccccc3)c3ccccc3n2)cc(OC)c1OC | 32* | -6% | 16 | -1 | i | 3
CCc1cc(C(=O)NNC(=S)Nc2cccc(C)c2)cs1 | -8 | -52% | -101* | -1 | i | 2
C=C(C)Cn1c(CCNC(=O)CCC)nc2ccccc21 | 2 | 20% | 12 | -1 | -104%* | 8
c1ccc(-c2nnc(CN3CCN(c4ccccc4)CC3)o2)cc1 | 55* | 5% | -17 | 2 | i | -8
O=[N+]([O-])c1ccc(CN2CCN(c3ccccc3)CC2)o1 | -17 | 23% | -25 | -11 | i | -12
N#Cc1c(/N=C/c2cccc(Br)c2)sc2c1CCCC2 | · | · | · | 16 | · | ·
O=C(Nc1cnc2ccccc2c1)N1CCOCC1 | -5 | -23%[11.4 µM] | -67* | 6 | i | -14
Cc1cc(NC(=O)c2ccc(Cl)cc2F)n(CCC#N)n1 | · | · | · | -9 | · | ·
Cn1ccc2c(-c3ccccc3F)cc3c(c21)C1CCC3C1 (configuration not stated) | -5 | · | -54* | -8 | i | 2
O=C(NN=C(c1ccccc1)c1ccccn1)c1ccccc1 | -14 | 10% | -56* | -2 | i | 5
CN(C)C(CNC(=O)c1cccc(S(=O)(=O)N2CCN(c3ccc(F)cc3)CC2)c1)c1ccccc1 (configuration not stated) | -16 | 21% | -81* | -5 | i | 2
COC(=O)N/N=C/c1cc(Br)ccc1O | 16 | -13% | 8 | 5 | i | 1
SMILES | D3 ag | RGS4 inhibitor | DRD3 antagonist | LDHA block | pAkt inh | PI4K2A block
O=C(/C=C/c1cc(Br)cc(Br)c1O)c1ccccc1 | · | · | · | 10 | · | ·
O=C(CN1CCc2sccc2C1c1cccs1)Nc1ccc(F)cc1 (configuration not stated) | · | · | · | -4 | · | ·
C=CC[C@@H](CC(=O)N(CCO)Cc1ccccc1)C(=O)N[C@H](C)COC(=O)[C@@H](CC=C)Cc1ccc(F)cc1 | 40* | 0% | 162 | 0 | i | -2
C=CCNc1nc(C(=O)OCC(=O)c2cc(C)n(C)c2C)cs1 | · | · | · | -1 | · | ·
COC(=O)C(NC(=O)c1ccccc1C)(Nc1ncc(S(=O)(=O)c2ccc([N+](=O)[O-])cc2)s1)C(F)(F)F (configuration not stated) | -7 | 0% | -77* | 6 | i | 6
CCOC(=O)c1ccc(Nc2cc(C)nc(-c3ccccc3O)n2)cc1 | 68* | 8% | 49 | -1 | i | -2
O=C(Oc1csc(=S)n1C(=O)c1ccccc1)c1ccccc1 | -14 | -38% | -3 | -13 | i | 2
Cc1ccc2nc(C)c(C(=O)N(C)CC(=O)NC(C)(C)C)cc2c1 | · | · | · | 10 | · | ·
COc1ccc(-c2nnc(NC(=O)CSc3ccc(Cl)cc3)s2)cc1OC | 7 | -10% | 8 | -2 | i | 3
CSc1ccc(/C=C/C(=O)c2ccc3c(c2)NC(=O)CO3)cc1 | · | · | · | 6 | · | ·
COc1ccc2nc(C)cc(N/N=C/c3cccc(OC)c3O)c2c1 | -3 | ? | 0 | 1 | i | 1
CS(=O)(=O)Nc1ccc(C2=NN(C(=O)CCC(=O)O)C(c3ccc(F)cc3)C2)cc1 (configuration not stated) | · | · | · | -9 | · | ·
C=CCSc1nncn1/N=C/c1ccc(OC)cc1 | -4 | -8% | -1 | 2 | -103%* | 4
Nc1nc(CN2CCN(Cc3ccccc3)CC2)nc(Nc2ccc3c(c2)OCCO3)n1 | 0 | -29%[56.9 µM] | -59* | 10 | i | 2
COc1ccc(-c2cc3nc(C)n(N)c(=O)c3s2)cc1 | 1 | -12% | 9 | -4 | i | -87*
CCOc1cc2[nH]c(=O)n(CCCCC(=O)N3CCN(c4ccccc4)CC3)c(=O)c2cc1OCC | 6 | 0% | · | -6 | · | -1
CCOC(=O)Nc1ccc2c(CN3CCC(C(=O)OC)CC3)cc(=O)oc2c1 | 14 | -7% | -3 | 1 | i | -4
CCc1nc2c(OCc3cc(Cl)cc(Cl)c3)cccn2c1N(C)C(=O)CC(C)C | -16 | · | -66* | 10 | i | -2
C=CCn1c(-c2cccc(OCC)c2)n[nH]c1=S | 9 | -24% | 2 | 0 | i | 1
O=C(N/N=C/c1cc(Cl)cc([N+](=O)[O-])c1O)C1CC1 | -19 | 8% | -57* | 7 | i | -3
O=c1oc2ccc(Cl)cc2cc1S(=O)(=O)N1CCCCC1 | · | · | · | 0 | · | ·
CC(=O)Nc1cccc(NC(=O)CSc2cn(CC(=O)N3CCOCC3)c3ccccc23)c1 | · | · | · | -13 | · | ·
Cc1ccc(NC(=S)C2=C(O)c3ccccc3N(C)S2(=O)=O)cc1 | -3 | -15% | -73* | -1 | i | -8
